PNC inhibitor: High Content Assay for Compounds that inhibit the Assembly of the Perinucleolar Compartment; AID 2417, 2010; actives 3.1% (n = 140,000); PC3M PTB-GFP, PNC prevalence imaging, 16 h; stronger effect = lower value; activity change (PNC), negative = inhibition, % at 10 µM;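 active = readout at or below -70, meaning at least 70% loss of cells showing the perinucleolar compartment, a nuclear body marking cancer cells; inconclusive = readout between -30 and a set limit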;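 also: plate controls were DMSO wells for no effect and camptothecin positive control wells for full effect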
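Compounds are pinned in duplicate onto adhered PC3M cells stably expressing GFP-tagged PTB and incubated 16 h at 37 C. Cells are then fixed, nuclei stained with Hoechst, and PNC-positive cells counted.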
LMNA splice mod: qHTS Assay for Modulators of Lamin A Splicing. HeLa LMNA splicing GFP/RFP minigene ratio, 48 h. Potency, µM (titrated, usually from 46.1 µM), inactives show top-dose ratio change, negative = inhibition, hits mostly inhibitors. actives 0.01% (n = 200,000); active = well fitted inhibition curve with a large enough effect in the signal ratio, with a control signal flat, not every such curve was filed as active; inconclusive = small, poorly fitted or top-dose-only effect, or effect the other way, or a change in a side signal; the % refers to the signal ratio; also: potency is read from the fitted curve at half-maximal effect
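S3 HeLa stable clones carrying a lamin A-EGFP splicing minigene plus DsRed2 were seeded at 600 cells/well in Opti-MEM with 2% FBS, pin-dosed and incubated 48 h at 37°C. Acumen cytometry (488 nm) gave the GFP/RFP total-intensity ratio.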
HPGD block: qHTS Assay for Inhibitors of HPGD (15-Hydroxyprostaglandin Dehydrogenase); purified HPGD, NADH fluorescence kinetic, PGE2 substrate; Potency, µM, inactives show at the highest dose activity change, negative = inhibition, actives largely listed as inhibitors; actives 4.3% (n = 150,000); also: potency is read from the fitted curve at half-maximal effect
Target sequence (P15428 whole entry, looked up): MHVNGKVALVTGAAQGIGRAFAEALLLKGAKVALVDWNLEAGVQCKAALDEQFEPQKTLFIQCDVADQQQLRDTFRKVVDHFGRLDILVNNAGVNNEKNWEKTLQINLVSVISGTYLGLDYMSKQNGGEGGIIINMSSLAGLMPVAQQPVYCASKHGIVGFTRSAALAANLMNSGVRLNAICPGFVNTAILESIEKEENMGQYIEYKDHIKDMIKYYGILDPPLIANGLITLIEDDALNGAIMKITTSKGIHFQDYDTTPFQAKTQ
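NADH formation kinetics: reaction with 30 uM PGE2 and 1 mM NAD+ (final), 20 nM enzyme, Tris-HCl pH 8 with Tween 20, after 15 min compound preincubation at room temperature. Fluorescence change, last versus first of five reads.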
ALDH1A1 inh: qHTS Assay for Inhibitors of Aldehyde Dehydrogenase 1 (ALDH1A1); Aldehyde dehydrogenase 1A1 (Homo sapiens), P00352; Purified ALDH1A1, NADH fluorescence, propionaldehyde substrate; Potency, µM (doses to about 75.3 µM), inactives show top-dose activity, negative = inhibition, usual class: inhibitors; actives 7.3% (n = 220,000);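 also: potency is read from the fitted curve at half-maximal effect; plate controls were no enzyme wells and a reference inhibitor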
Target sequence (P00352 whole entry, looked up): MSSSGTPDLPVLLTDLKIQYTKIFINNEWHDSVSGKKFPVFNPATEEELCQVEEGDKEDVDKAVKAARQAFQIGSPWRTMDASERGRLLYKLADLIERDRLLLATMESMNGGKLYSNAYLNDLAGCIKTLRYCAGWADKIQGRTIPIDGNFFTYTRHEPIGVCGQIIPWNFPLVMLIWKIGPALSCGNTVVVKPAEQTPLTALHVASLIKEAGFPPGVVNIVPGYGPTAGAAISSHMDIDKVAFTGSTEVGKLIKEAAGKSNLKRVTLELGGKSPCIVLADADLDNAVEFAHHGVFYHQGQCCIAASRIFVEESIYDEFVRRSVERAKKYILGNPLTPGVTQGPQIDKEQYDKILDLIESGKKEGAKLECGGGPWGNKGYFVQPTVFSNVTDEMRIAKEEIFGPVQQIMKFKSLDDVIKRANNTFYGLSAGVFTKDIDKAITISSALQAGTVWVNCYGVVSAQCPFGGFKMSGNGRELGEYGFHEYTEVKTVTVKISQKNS
ALOX12 inhib: qHTS Assay for Inhibitors of 12-hLO (12-human lipoxygenase) | purified 12-hLO, xylenol orange hydroperoxide absorbance | Polyunsaturated fatty acid lipoxygenase ALOX12 (Homo sapiens), P18054 | actives 0.12% (n = 150,000) | Potency, µM (series often up to 57.1 µM), inactives show at the top dose activity change, negative = inhibition, actives largely listed as inhibitors | AID 1452, 2008; active = well fitted inhibition curve with a large enough effect; inconclusive = small, poorly fitted or top-dose-only effect; also: potency is read from the fitted curve at half-maximal effect; nearly all actives have a fitted effect of over 55% in size
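Purified human 12hLO (150 nM), preincubated 15 min with compound, then 40 uM arachidonic acid for 30 min, room temperature, Hepes pH 7.0 with 0.01% Triton X-100. Hydroperoxide detected by ferrous iron/xylenol orange; 573/405 nm absorbance ratio gives reaction progress.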
Active calls of the source: *; ? = inconclusive; · = no result given; ! = not confirmed by another sample; [ ] = remark or other dose. The list is not random: actives were taken first. Their share in the collection is about 10%. Unless noted, calls follow the shape of the dose curve; as a rule, active = well fitted inhibition curve with a large enough effect (not every such curve was filed as active); inconclusive = small, poorly fitted or top-dose-only effect, or another doubt; inactive = no such curve, though single readings can be large or run the other way. Unless noted, % is scaled to controls: 0 for no effect and ±100 for the full control effect.

SMILES | PNC inhibitor | LMNA splice mod | HPGD block | ALDH1A1 inh | ALOX12 inhib
CCOC(=O)c1c(C)oc2nc(C)nc(NCc3ccc(OC)cc3OC)c12 | · | 1.1%[46 µM] | · | · | ·
Cc1cc(N2CCCCC2)nc(SCc2ccc(C#N)cc2)n1 | 1.2 | ? | -19.7% | 1.26µM* | -5.9%
COc1ccc(NC(=O)c2cccc(Oc3ccc([N+](=O)[O-])cc3Cl)c2)cc1 | -2.3 | ? | -4.4% | ? | -0.2%
CCOc1ccc(N2C(=O)CN(C)C2=S)cc1 | 27.8 | 7.5% | -11.3% | 4.5% | -3.6%
Cc1c(C(=O)O)oc2ccc(S(=O)(=O)N3CC(C)CC(C)C3)cc12 (configuration not stated) | -11.3 | -0.4% | ? | -4.2% | 3.1%
N#CC1=C(N)SC2(CCCCC2)SC1c1ccccc1 (configuration not stated) | 133.8 | 6.7% | ? | 25.1µM* | -24.4%
CCN(CC)c1ncnc2scc(C3COc4ccccc4O3)c12 (configuration not stated) | -100.0* | -21.5% | -16.8% | 3.1% | -2.1%
Cc1ccc(NC(=O)c2cc(S(=O)(=O)N3CCc4ccccc43)ccc2F)cc1Cl | · | -2.8%[46 µM] | · | · | ·
CCn1cc(S(=O)(=O)c2ccc(OC)cc2)c(=O)c2cc(F)c(N3CCC(C)CC3)cc21 | · | 21.5%[46 µM] | · | · | ·
O=[N+]([O-])c1ccc(Cl)c(/C=N/n2c(COc3ccccc3)n[nH]c2=S)c1 | 15.2 | 1.5% | 8.91µM* | 14.1µM* | -0.7%
Cc1ccc(CSc2ccc(-c3ccc4c(c3)OCO4)nn2)cc1 | 8.1 | -8.8% | ? | 11.2µM* | -1.2%
Cc1cc(OC(=O)c2ccccc2Br)cc(=O)n1C | 22.6 | ? | 12.6µM* | 6.0% | -0.6%
Cc1ccccc1OCC(=O)NC(=S)Nc1ccc2c3c(cccc13)CC2 | 20.6 | 0.8% | -6.5% | -0.3% | -2.1%
CN1CCN(S(=O)(=O)c2ccc(Sc3nnnn3-c3ccccc3)c([N+](=O)[O-])c2)CC1 | 7.7 | ? | -10.5% | -55.7% | 2.2%
COC(=O)NC1CSCC1OC(=O)CN1C(=O)c2ccccc2C1=O (configuration not stated) | -84.6* | -2.5% | -6.4% | 2.4% | 4.5%
CCCCc1nc2c(c3c1C[C@H](C)OC3)CN(C(=O)COC)CC2 | · | ? | -9.8% | 3.6%[13.5 µM] | 1.3%[11.4 µM]
CC(/C=C/c1ccc(N(C)C)cc1)=N/N=C1/NC(=O)CC(C(=O)Nc2ccc(Cl)cc2)S1 (configuration not stated) | 13.3 | -17.3% | -23.0% | 25.1µM* | -9.2%
COC(=O)C1=C(C)NC(=O)NC1c1ccc([N+](=O)[O-])o1 (configuration not stated) | ? | -4.4% | -10.4% | 7.0% | 0.2%
O=C(COC(=O)C1CC2C=CC1C2)Nc1cccc(S(=O)(=O)N2CCCCC2)c1 (configuration not stated) | 25.7 | 5.6% | -6.1% | ? | 4.1%
Cc1nnc(SCCCN2C(=O)c3ccccc3C2=O)o1 | -8.4 | -4.1% | -11.0% | -7.0% | -1.2%
O=C(COC(=O)C12CC3CC(CC(O)(C3)C1)C2)NCCc1ccc(Cl)cc1 | · | · | · | 0.2% | ·
O=C(CN1CCCC1)N1c2ccccc2C=Cc2ccccc21 | · | · | · | 4.8% | ·
CC(=O)N1[C@H](C)C=C[C@]1(Cc1ccccc1)C(=O)NCc1cc(F)cc(C(F)(F)F)c1 | ? | ? | -4.4% | 3.2% | -4.4%
COc1ccc(C2C(C#N)=C(N)Oc3c2sc2nc(C)cc(C)c32)cc1 (configuration not stated) | 14.0 | -2.2% | -5.7% | -0.7% | -3.6%
O=C(CN1CCCCCC1)Nc1ccc(F)c(F)c1 | -6.7 | 5.6% | -24.1% | 22.4µM* | -8.3%
SMILES | PNC inhibitor | LMNA splice mod | HPGD block | ALDH1A1 inh | ALOX12 inhib
O=S(=O)(c1c(Cl)sc(Cl)c1Br)N1CCCC1 | · | 9.7%[46 µM] | · | 14.1µM* | ·
CN(CC(CC(=O)Nc1nncs1)c1ccccc1)S(=O)(=O)c1ccccc1 (configuration not stated) | -19.9 | -7.9% | -4.5% | 8.91µM* | -4.0%
Cc1cc(Cc2cc(C)cc(C(C)(C)C)c2O)c(O)c(Cc2cc(C)cc(C(C)(C)C)c2O)c1 | · | · | -3.7% | 3.4%[13.5 µM] | -13.8%[11.4 µM]
CCOc1ccc2[nH]c(=O)c(CN(Cc3ccco3)C(=O)c3ccc(Br)cc3)cc2c1 | 32.2 | 10.2% | -19.9% | 4.47µM* | -24.9%
O=C(Cc1cc(=O)[nH][nH]1)N/N=C/c1c(Cl)cccc1Cl | ? | -6.5% | 14.1µM* | 11.2µM*! | -7.8%
CCOc1ncccc1C(=O)OCc1nnc(-c2ccccc2)o1 | -22.5 | -5.8% | 15.8µM* | 6.4% | -5.2%
O=C1Oc2ccccc2C(=O)/C1=C\N1C(=O)N/C(=C\c2ccccc2O)C1=O | · | · | -8.4% | ? | -3.1%[11.4 µM]
Cc1nnc(Nc2ccc(C(=O)N3CCOCC3)cc2)c2ccccc12 | 6.9 | -1.0% | 15.8µM* | 9.5% | 4.5%
Cc1cc(C)nc(-n2nc(C)cc2NC(=O)CN2CCCC2)n1 | · | 1.1%[46 µM] | · | ? | ·
CCCC(NS(=O)(=O)c1ccc(C)cc1)C(=O)O (configuration not stated) | 4.4 | 9.3% | 1.3% | 3.2% | 9.5%
O=C(CSc1nnc(COc2ccc(F)cc2)o1)N1c2ccccc2CCc2ccccc21 | -18.6 | ? | -14.2% | 3.16µM* | -5.7%
COc1ccc(CCNC(=O)CCn2c(=O)c3cccn3c3ccc(F)cc32)cc1OC | · | 21.4%[46 µM] | · | · | ·
Cn1c(=O)c2c(-c3ccccc3)n(Cc3ccccn3)cc2n(C)c1=O | 39.0 | 4.1% | -9.6% | ? | -2.2%
COC(=O)c1ccc(NC(=O)CSCC(=O)OCC(=O)c2ccc(Br)cc2)cc1 | 0.0 | -7.4% | -30.0% | 22.4µM* | -0.2%
Cc1ccc(O)c(-c2cc(-c3ccccc3C)[nH]n2)c1 | 22.8 | -14.0% | 22.4µM* | 5.8% | -21.4%
COc1ccc(NCc2cc3ccccc3[nH]c2=O)cc1 | ? | 0.4% | · | 7.94µM* | -14.3%
O=C(CCNc1ccc(F)cc1)c1cc2ccccc2o1 | · | -23.6%[9.22 µM] | · | 0.1µM* | ·
COc1ccc(CC(=O)OCc2nnc(-c3ccccc3)o2)cc1 | · | 8.7%[46 µM] | · | 4.9% | ·
O=C(NC(=S)NNS(=O)(=O)c1ccccc1)c1ccccc1[N+](=O)[O-] | 13.3 | 7.7% | 20µM* | 27.9% | -4.0%
O=c1[nH]c(=O)n([C@H]2C[C@H](O)[C@H](CO)O2)cc1/C=C\Br | · | · | · | · | -4.1%
CCN(Cc1ccccc1)C(=O)CS(=O)(=O)c1ccccc1 | · | · | · | 0.2% | ·
Cc1ccc(-n2nnnc2SCC(=O)N2c3ccccc3NC(=O)C2(C)C)cc1 | -100.0* | ? | -0.4% | -4.0% | -7.0%
O=C1CC(SCc2nc3ccccc3[nH]2)C(=O)N1c1ccc(Cl)cc1 (configuration not stated) | ? | 7.5% | -10.2% | 25.1µM* | -19.7%
COc1ccc(NC(=O)CCCn2c(=O)c3sccc3n(Cc3ccccc3C)c2=O)cc1 | -5.6 | -8.4% | -15.3% | 3.98µM* | -1.0%
Cc1ccc(-n2c(N)c(C(=O)N3CCN(C)CC3)sc2=S)cc1 | ? | -2.2% | 11.2µM* | 22.4µM* | 1.2%

Screening results (PubChem)
